Test results reported in PubChem BioAssay AID602387 (Sanford-Burnham Center for Chemical Genomics, 2012).
About 30 (1%) of roughly 2,300 compounds were called active. These entries were drawn from the full list. Unmarked numbers belong to inactive results.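 The calls were made as follows: active = activation of at least 30% at 10 µM; inactive = the rest.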

Experiment: beacon detection-step fluorescence artefacts – biochemical, fluorescent molecular beacon, single concentration, artefact control for DNMT1 inhibitor project, confirmation (AID 602387);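 also: DNMT1 catalytic domain with a HinP1I cleavage step and a FAM/dabcyl DNA beacon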
Details: DNMT1 molecular beacon spectral interference counterscreen, fluorescence 485/520; at 10 µM; stronger effect = higher value

Compound | activation (fluorescence interference) [%]
CC1(C)Cc2nc3sc4c(SCC(=O)NC(c5ccccc5)c5ccccc5)ncnc4c3cc2CO1 | 1.08
COc1ccc(CC(=O)Nc2ccc(-c3nnc(-c4ccc(C)cc4)o3)cc2)cc1 | -5.84
CS(=O)(=O)c1ccc2c(c1)SC1=NC(=O)/C(=C/c3ccco3)C(=N)N12 | 1.32
C=CC[C@@H](CC(=O)N[C@H](CO)Cc1ccccc1)C(=O)N[C@@H](COC(=O)[C@@H](CC=C)Cc1ccc(F)cc1)Cc1c[nH]c2ccccc12 | 10.2
Cc1ccccc1-n1cc(CNC(=O)CC2C(=O)NCCN2C/C=C/c2ccccc2)cn1 (stereo unspecified) | 1.73
COc1ccc(OC)c(NC(=O)c2cc(-c3cc(F)ccc3OCC3CCCO3)n[nH]2)c1 (stereo unspecified) | 7.7
CCOC(=O)c1c(NC(=S)NC(=O)/C=C/c2cccs2)sc(C)c1C | 2.75
CCN(C(=O)CSc1nc(N)cc(=O)[nH]1)C1CCS(=O)(=O)C1 (stereo unspecified) | 2.08
O=C(COc1ccc(/C=N/NC(=O)c2ccc(O)cc2)cc1)Nc1ccc([N+](=O)[O-])cc1 | -12.5
NC(CSC(c1ccccc1)(c1ccccc1)c1ccc(-c2ccccc2)cc1)C(=O)O (stereo unspecified) | 5.09
COc1ccc(Cl)cc1NC(=O)CCS(=O)(=O)c1ccc(Br)cc1 | 3.16
Oc1c(C(c2ccco2)N2CCC3(CC2)OCCO3)sc2ncnn12 (stereo unspecified) | 3.04
O/N=C1\CC2(Cc3nonc31)OCCO2 | 2.87
O=C(c1ccc(CS(=O)(=O)c2ccccc2)o1)N1CCN(c2ccccc2)CC1 | -0.52
C=C(C)C(=O)Nc1cccc(C2=NOC3(C2)C[C@H](C(N)=O)N(C(=O)C(c2ccccc2)c2ccccc2)C3)c1 (stereo partly specified) | -0.25
CCC/C=C(\CCC)C(NC(=O)Cc1ccccc1)c1ccc(C(=O)OC)cc1 (stereo unspecified) | 2.66
CCN1C(=O)c2cccc3c(N)ccc1c23 | 6.17
Nc1cc2c(cc1Br)-c1ccc(F)cc1C2=O | -1.05
CN(CCOc1ccccc1)C(=O)c1cc(-c2ccco2)nc2ccccc12 | 3.34
CCOC(=O)N1CC=C2C(C#N)=C(N)C(C#N)(C#N)[C@H](c3cccs3)[C@H]2C1 | 9.6
O=C(COC(=O)/C=C/c1cn(-c2ccccc2)nc1-c1cccnc1)Nc1ccc(Cl)cc1Cl | -2.13
O=C(Oc1ccc(-c2nc(-c3ccccn3)no2)cc1)c1ccccc1 | -1.62
Cc1ccc2cc(C)c(N3CCC(C)CC3)nc2c1 | 2.52

Compound | activation (fluorescence interference) [%]
O=C(CCN1C(=O)C2C3C=CC(C3)C2C1=O)Nc1ccccc1F (stereo unspecified) | 1.81
Cc1nnc(N/N=C/c2cccs2)[nH]c1=O | 1.29
O=C1CCCC(O)=C1C=NCCc1ccccc1 | 5.41
Cc1ccc(CNC(=O)CSc2nnc3c(n2)[nH]c2ccc(F)cc23)cc1 | 3.05
CC(C)(C)N(Cc1ccccc1)C(=O)c1ccncc1 | 4.75
COc1cccc(C(=O)Nc2ccc(N3CCCC3)cc2)c1 | 5.04
O=C(NNc1ccccn1)c1ccc(Cl)nc1 | 1.8
Cc1ccccc1NC(=O)CN1C(=O)N/C(=C\c2cccn2-c2cccc(C(=O)O)c2)C1=O | -2.61
COc1ccc2sc(-c3ccc(S(C)(=O)=O)cc3)c(-c3ccc(C(N)=O)cc3)c2c1 | 4.53
O=C(CN1CCCSc2ccccc21)N1CCN(S(=O)(=O)c2cccc(F)c2)CC1 | 2.83
O=C(Nc1cccc(-c2nc3ccccc3[nH]2)c1)c1ccc(C(=O)Nc2cccc(-c3nc4ccccc4[nH]3)c2)cc1 | -6.94
CCOC(=O)/C(C#N)=C/c1ccc(OCC(=O)Nc2ccccc2)c(OC)c1 | 6.65
CC1(C(=O)NS(=O)(=O)c2ccccc2)CCN1C(=O)C/C=C/c1ccccc1 (stereo unspecified) | -0.14
CCc1nn(-c2cc(Oc3cccc4ccccc34)nc(-c3ccccc3)n2)c(N)c1C#N | 1.42
Cc1cc2nc(-c3ccco3)c(Cc3cccc(F)c3)n2c(C)c1Br | 0.96
O=C(COc1ccc([N+](=O)[O-])cc1)Nc1ccc(N2CCCC2)cc1 | 4.14
O=C(CSc1nc2ccccc2c(=O)[nH]1)Nc1nc(-c2ccc(Br)cc2)cs1 | 1.36
O=C(CCS(=O)(=O)c1ccc(Br)cc1)NCCc1ccc(Cl)cc1 | 1.71
COC(=O)CCCCC1=CCC2C(=O)C=C(O)C2C1 (stereo unspecified) | 10.1
CC(=O)c1ccc(NC(=O)c2ccc3c(Cl)c4c(nc3c2)CCCC4)cc1 | -4.05
O=C(COC(=O)c1ccccc1O)NCc1ccco1 | 6.37
COc1ccc(C(=O)OCC(=O)Nc2cccc(C(C)=O)c2)cc1OC | 8.78
CCOC(=O)C(NC(=O)CC(C)C)(Nc1sc2c(c1C(N)=O)CCCC2)C(F)(F)F (stereo unspecified) | 6.15
